About 83,000 compounds went through this panel and 20% of them were active in at least one assay; those are over-represented in the sample as a whole.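 Testing used 96-well plates and a 48-hour single-concentration exposure. Example: -40 means 40% of the starting cells died.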 A number with no mark means an inactive call. Calls of active or inactive are those of the source. The calls were made as follows: active = growth percent below 10; inactive = the rest.
Tested on: CCRF-CEM leukemia
Experiment: NCI-60 one-dose screen, 48 h (100 = growth as untreated, 0 = no growth, -100 = all killed)
Settings: 10 µM

SMILES | growth
O=C(/C=C/c1ccco1)c1nc2ccccc2n1Cc1ccc(Br)cc1 | -6.79% (active)
O=C(/C=C/c1ccco1)c1nc2ccccc2n1Cc1ccc(F)cc1 | 21.4%
C#CC[Se]C(=O)c1ccc2n[se]nc2c1 | -24.8% (active)
O=C(/C=C/c1ccc(Cl)cc1)c1nc2ccccc2n1Cc1ccc(Br)cc1 | -10.9% (active)
CCOP(=O)(OCC)C(NC(C)=O)C(=O)SCCN (centres undefined) | 100%
COc1cc2cc(C(=O)N3C[C@@H](CCl)c4c3cc(OC(=O)N3CCN(C)[C@@H]5CSSC[C@H]53)c3ccccc43)[nH]c2c(OC)c1OC | -23.1% (active)
COCCOCCOCCOc1ccc(-n2cc(CCCN(CCNc3ccnc4cc(Cl)ccc34)C(=O)CCC(=O)O[C@@H]3O[C@@H]4OC5(C)CC[C@H]6[C@H](C)CC[C@@H]([C@H]3C)[C@@]46OO5)nn2)cc1 | 26.4%
C[C@H]1[C@@H](CC(=O)N[C@@H](Cc2coc3ccccc23)B(O)O)O[C@@H]2OC3(C)CC[C@H]4[C@H](C)CC[C@@H]1[C@@]24OO3 | -10.3% (active)
COP(=O)(CC(F)(F)C(F)(F)F)OC | 5.28% (active)
CC12OOC(C)(OO1)C2CCC(=O)NCCNc1ccnc2cc(Cl)ccc12 (centres undefined) | 80.6%
CC[C@]12C=CCN3CC[C@@]4(c5ccc(OC)cc5N(C)[C@H]4[C@@](O)(C(=O)OC)[C@@H]1OC(=O)CCC[P+](c1ccc(C)cc1)(c1ccc(C)cc1)c1ccc(C)cc1)[C@@H]32 | -67% (active)
CC1=C(COCCOC(=O)c2ccc(S(=O)(=O)F)cc2)C2=C(C)C3(CC3)[C@@](C)(O)C(=O)C2=C1 | 15.8%
CC[C@]12C=CCN3CC[C@@]4(c5ccc(OC)cc5N(C)[C@H]4[C@@](O)(C(=O)OC)[C@@H]1OC(=O)CCCC[P+](c1ccc(OC)cc1)(c1ccc(OC)cc1)c1ccc(OC)cc1)[C@@H]32 | -59.1% (active)
CCOP(=O)(CC(F)(F)C(F)(F)F)OCC | 8.28% (active)
CC1=C2C(=C[C@@](C)(COP(=O)(Oc3ccccc3)Oc3ccccc3)[C@@H]2O)C(=O)[C@@](C)(O)C12CC2 | 12.5%
CC1=C(CCC=O)C2=C(C)C3(CC3)[C@@](C)(O)C(=O)C2=C1 | -15.3% (active)
C[C@H]1[C@@H](Oc2ccc(-c3cn(-c4ccnc5cc(Cl)ccc45)nn3)cc2)O[C@@H]2OC3(C)CC[C@H]4[C@H](C)CC[C@@H]1[C@@]24OO3 | 38.8%
COC(=O)CCn1c(-c2ccc(-n3cc(-c4ccc(O[C@H]5O[C@@H]6OC7(C)CC[C@H]8[C@H](C)CC[C@@H]([C@H]5C)[C@@]68OO7)cc4)nn3)cc2)nc2ccccc21 | 28.1%
C[C@H]1[C@H](OC(=O)CCC(=O)N(CCCc2cn(-c3ccc([N+](=O)[O-])cc3)nn2)CCNc2ccnc3cc(Cl)ccc23)O[C@@H]2OC3(C)CC[C@H]4[C@H](C)CC[C@@H]1[C@@]24OO3 | 26.3%
